The full data set covers some 8,800 targets. This sample favours those with a hit. About 0.5% of all pairs of compound and target were hits. Values without a mark were called inactive.
How the values were obtained:
Test in all cases: log2 fold change, soluble protein after heating vs DMSO (PISA); higher = thermal stabilisation; K562 lysate, 10 uM; active = over 0.2 and 3.5 SD of the protein, either way, in both replicates (recomputed)
vemurafenib = compound: CCCS(=O)(=O)Nc1ccc(F)c(C(=O)c2c[nH]c3ncc(-c4ccc(Cl)cc4)cc23)c1F [vemurafenib]
Outline: (§1)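 To prepare the extract, K562 pellets were dounce-homogenised in PBS pH 7.4 with 1 mM MgCl2, giving crude material at 1 mg/mL protein. This was treated with 10 μM compound for 30 min, then heated in aliquots for 3 min over 48°C-58°C before pooling and addition of NP-40 to 0.5% at 4°C. Centrifugation at 21,000xg for 90 min left soluble protein in the supernatant, which TMTpro 16plex LC-MS/MS quantified with equalised channel sums. Results are log-two fold changes in thermal stability compared with solvent controls, from duplicates.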

[1] = compound: CCCS(=O)(=O)Nc1ccc(F)c(C(=O)c2c[nH]c3ncc(Cl)cc23)c1F
Outline: as §1

barasertib = compound: CCN(CCCOc1ccc2c(Nc3cc(CC(=O)Nc4cccc(F)c4)[nH]n3)ncnc2c1)CCOP(=O)(O)O [barasertib]
Outline: as §1

[2] = compound: CC[C@@H]1C(=O)N(C)c2cnc(Nc3ccc(C(=O)NC4CCN(C)CC4)cc3OC)nc2N1C1CCCC1
Outline: as §1

volasertib = compound: CC[C@@H]1C(=O)N(C)c2cnc(Nc3ccc(C(=O)N[C@H]4CC[C@H](N5CCN(CC6CC6)CC5)CC4)cc3OC)nc2N1C(C)C [volasertib]
Outline: as §1

[3] = compound: CCn1c(C(=O)N(C2CC2)C2CC2)cc2c3c(ncn3C)c(Nc3cc(C)n(C)n3)nc21
Outline: as §1

[4] = compound: CCn1cc(-c2ccnc3[nH]c(-c4cccc(CN(C)C)c4)cc23)c(-c2ccc(NC(=O)N(C)C)cc2)n1
Outline: as §1

[5] = compound: CN1CCC(CNc2ccc3ncc(-c4cccc(OC(F)(F)F)c4)n3n2)CC1
Outline: as §1

saracatinib = compound: CN1CCN(CCOc2cc(OC3CCOCC3)c3c(Nc4c(Cl)ccc5c4OCO5)ncnc3c2)CC1 [saracatinib]
Outline: as §1

sotrastaurin = compound: CN1CCN(c2nc(C3=C(c4c[nH]c5ccccc45)C(=O)NC3=O)c3ccccc3n2)CC1 [sotrastaurin]
Outline: as §1

Chain of UniProt Q8IWV2 (Q8IWV2 whole entry, looked up): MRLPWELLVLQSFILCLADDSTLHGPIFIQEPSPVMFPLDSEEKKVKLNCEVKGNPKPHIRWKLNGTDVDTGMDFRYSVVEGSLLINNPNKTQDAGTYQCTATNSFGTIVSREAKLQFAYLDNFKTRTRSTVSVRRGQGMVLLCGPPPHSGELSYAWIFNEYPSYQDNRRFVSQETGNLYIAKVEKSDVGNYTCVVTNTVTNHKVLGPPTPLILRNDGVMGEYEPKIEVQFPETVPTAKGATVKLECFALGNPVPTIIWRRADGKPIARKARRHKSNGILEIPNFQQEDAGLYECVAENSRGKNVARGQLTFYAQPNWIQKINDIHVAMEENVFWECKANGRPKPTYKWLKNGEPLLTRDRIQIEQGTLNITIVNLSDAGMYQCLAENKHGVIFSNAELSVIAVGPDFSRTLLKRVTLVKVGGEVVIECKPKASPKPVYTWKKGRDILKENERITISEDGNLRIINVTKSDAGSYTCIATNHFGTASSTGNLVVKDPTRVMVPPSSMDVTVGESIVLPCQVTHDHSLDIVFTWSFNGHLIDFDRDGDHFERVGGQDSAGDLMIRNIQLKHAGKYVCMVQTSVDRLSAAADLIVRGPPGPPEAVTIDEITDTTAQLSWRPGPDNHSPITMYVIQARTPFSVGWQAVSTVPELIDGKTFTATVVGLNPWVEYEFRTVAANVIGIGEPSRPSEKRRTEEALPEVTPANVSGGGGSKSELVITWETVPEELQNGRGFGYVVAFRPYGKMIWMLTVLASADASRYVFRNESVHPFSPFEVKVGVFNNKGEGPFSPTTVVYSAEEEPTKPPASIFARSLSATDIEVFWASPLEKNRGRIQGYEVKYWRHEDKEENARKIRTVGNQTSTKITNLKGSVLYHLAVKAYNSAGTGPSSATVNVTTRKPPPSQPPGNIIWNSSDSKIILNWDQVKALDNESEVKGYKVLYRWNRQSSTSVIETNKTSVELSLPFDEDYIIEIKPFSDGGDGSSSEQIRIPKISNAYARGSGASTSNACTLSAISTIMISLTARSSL
Chain of UniProt P48729 (P48729 whole entry, looked up): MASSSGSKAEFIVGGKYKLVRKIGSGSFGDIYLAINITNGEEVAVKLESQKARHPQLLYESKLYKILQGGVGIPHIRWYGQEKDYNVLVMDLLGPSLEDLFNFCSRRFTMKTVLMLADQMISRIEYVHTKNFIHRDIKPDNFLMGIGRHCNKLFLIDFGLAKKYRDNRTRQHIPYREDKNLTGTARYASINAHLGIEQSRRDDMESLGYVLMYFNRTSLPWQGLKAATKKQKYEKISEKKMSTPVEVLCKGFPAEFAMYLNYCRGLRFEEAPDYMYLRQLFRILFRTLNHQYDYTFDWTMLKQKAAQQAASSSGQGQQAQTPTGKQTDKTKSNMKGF
Chain of UniProt O96017 (O96017 whole entry, looked up): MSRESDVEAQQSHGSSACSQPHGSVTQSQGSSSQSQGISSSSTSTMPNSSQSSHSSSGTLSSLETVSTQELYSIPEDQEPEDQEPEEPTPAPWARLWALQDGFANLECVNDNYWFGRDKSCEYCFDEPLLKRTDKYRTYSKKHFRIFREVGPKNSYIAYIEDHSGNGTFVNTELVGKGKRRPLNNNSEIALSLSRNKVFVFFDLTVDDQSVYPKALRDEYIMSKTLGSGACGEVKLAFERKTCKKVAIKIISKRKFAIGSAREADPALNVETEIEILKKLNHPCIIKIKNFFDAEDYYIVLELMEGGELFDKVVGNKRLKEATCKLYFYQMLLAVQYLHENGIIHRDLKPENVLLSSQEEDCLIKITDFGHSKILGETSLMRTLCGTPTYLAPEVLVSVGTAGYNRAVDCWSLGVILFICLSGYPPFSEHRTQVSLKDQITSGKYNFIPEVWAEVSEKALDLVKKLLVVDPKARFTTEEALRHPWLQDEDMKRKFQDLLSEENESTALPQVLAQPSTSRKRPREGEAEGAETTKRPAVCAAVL
Chain of UniProt O00148 (O00148 whole entry, looked up): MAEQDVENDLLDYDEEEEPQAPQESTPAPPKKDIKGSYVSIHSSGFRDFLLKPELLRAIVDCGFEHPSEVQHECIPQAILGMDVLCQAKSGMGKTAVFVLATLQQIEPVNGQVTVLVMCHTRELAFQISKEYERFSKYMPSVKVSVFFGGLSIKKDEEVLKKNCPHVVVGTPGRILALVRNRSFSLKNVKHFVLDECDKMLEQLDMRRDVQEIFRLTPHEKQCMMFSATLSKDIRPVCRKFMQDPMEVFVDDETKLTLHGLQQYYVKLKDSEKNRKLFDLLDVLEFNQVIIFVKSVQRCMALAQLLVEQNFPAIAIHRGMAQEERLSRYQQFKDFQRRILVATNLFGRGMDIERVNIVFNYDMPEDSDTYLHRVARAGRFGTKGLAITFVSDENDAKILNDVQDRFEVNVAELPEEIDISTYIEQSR
Chain of UniProt Q96EP5 (Q96EP5 whole entry, looked up): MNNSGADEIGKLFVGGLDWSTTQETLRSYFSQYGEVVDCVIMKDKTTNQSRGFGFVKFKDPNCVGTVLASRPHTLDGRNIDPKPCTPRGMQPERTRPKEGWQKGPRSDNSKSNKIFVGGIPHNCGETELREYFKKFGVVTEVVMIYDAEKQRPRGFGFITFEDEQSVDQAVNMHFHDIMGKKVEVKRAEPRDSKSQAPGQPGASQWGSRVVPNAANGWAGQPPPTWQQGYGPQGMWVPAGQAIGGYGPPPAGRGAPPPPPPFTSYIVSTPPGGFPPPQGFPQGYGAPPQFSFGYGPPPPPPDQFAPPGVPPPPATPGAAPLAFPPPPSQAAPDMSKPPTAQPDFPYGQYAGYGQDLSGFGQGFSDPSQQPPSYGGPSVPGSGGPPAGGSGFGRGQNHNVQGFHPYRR
Chain of UniProt O75911 (O75911 whole entry, looked up): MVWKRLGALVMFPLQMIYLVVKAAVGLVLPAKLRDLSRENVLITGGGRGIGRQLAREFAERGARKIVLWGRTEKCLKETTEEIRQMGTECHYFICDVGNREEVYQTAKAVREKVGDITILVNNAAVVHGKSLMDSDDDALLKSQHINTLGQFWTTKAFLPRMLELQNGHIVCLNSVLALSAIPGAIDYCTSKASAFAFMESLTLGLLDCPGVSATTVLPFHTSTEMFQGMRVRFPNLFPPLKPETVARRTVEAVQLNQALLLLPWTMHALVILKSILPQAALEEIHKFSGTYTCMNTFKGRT
Chain of UniProt P61923 (P61923 whole entry, looked up): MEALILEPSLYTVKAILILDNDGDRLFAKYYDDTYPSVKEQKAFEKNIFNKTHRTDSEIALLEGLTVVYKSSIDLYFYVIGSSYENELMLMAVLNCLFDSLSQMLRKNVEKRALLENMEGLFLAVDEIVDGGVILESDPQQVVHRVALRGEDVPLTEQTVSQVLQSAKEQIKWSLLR
Chain of UniProt P49674 (P49674 whole entry, looked up): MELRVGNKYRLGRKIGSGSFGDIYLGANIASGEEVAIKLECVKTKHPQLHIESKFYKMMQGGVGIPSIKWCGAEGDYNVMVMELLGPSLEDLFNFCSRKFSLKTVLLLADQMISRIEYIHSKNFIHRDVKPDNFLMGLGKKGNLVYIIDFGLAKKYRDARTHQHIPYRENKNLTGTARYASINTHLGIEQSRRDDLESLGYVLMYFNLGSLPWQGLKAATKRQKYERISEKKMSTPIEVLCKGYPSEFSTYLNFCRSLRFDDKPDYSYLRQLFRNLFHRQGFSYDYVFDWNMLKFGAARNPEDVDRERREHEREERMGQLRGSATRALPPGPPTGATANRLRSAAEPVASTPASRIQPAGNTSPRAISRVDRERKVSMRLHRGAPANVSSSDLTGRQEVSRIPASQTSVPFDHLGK
Chain of UniProt Q8TB03 (Q8TB03 whole entry, looked up): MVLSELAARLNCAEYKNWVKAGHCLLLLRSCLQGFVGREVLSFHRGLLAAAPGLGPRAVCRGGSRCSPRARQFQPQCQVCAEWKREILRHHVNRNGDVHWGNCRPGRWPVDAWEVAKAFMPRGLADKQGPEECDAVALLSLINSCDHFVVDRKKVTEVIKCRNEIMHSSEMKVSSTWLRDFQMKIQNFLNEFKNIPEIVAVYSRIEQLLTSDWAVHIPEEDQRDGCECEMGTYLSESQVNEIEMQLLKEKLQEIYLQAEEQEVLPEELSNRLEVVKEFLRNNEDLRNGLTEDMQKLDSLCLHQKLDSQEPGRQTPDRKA
Chain of UniProt Q6P3S1 (Q6P3S1 whole entry, looked up): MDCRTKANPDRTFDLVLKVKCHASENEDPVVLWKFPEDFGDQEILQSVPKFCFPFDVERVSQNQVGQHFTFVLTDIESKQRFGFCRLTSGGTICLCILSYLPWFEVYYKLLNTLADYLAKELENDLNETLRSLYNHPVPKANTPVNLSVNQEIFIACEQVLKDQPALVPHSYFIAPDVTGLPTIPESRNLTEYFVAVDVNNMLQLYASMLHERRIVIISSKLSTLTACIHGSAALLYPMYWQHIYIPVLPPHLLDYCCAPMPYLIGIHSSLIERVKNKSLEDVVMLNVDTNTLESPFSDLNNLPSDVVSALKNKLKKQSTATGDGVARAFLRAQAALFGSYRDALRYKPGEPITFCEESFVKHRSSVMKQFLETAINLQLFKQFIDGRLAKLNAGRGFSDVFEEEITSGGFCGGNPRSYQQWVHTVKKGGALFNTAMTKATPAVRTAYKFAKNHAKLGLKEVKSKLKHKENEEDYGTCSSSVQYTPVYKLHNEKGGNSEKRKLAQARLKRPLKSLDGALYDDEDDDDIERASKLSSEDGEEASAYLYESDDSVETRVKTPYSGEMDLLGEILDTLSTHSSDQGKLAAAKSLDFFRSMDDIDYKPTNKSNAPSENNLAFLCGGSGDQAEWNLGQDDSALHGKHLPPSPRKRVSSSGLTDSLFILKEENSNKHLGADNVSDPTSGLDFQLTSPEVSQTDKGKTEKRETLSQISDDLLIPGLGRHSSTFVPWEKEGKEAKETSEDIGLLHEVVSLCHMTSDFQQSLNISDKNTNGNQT
Chain of UniProt Q6P3W2 (Q6P3W2 whole entry, looked up): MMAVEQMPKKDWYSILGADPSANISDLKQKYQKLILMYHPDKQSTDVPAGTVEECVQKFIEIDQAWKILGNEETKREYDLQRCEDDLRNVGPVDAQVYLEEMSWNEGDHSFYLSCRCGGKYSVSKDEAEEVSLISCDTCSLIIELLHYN

Row | Target | log2 fold change (vemurafenib) | log2 fold change [1] | log2 fold change (barasertib) | log2 fold change [2] | log2 fold change (volasertib) | log2 fold change [3] | log2 fold change [4] | log2 fold change [5] | log2 fold change (saracatinib) | log2 fold change (sotrastaurin)
1 | CKAP5 (UniProt Q14008) | -0.023 | -0.013 | 0.003 | -0.002 | -0.021 | 0.022 | -0.016 | -0.033 | 0.005 | 0.025
2 | DOK1 (UniProt Q99704) | 0.028 | 0.061 | -0.027 | -0.113 | -0.026 | 0.021 | -0.055 | 0.101 | 0.024 | 0.029
3 | DDX39A (UniProt O00148) | 0.021 | 0.021 | 0.047 | -0.049 | -0.071 | -0.028 | -0.041 | -0.027 | -0.032 | -0.002
4 | DMAC2L (UniProt Q99766) | 0.002 | 0.026 | 0.065 | 0.075 | -0.028 | 0.021 | -0.017 | 0.053 | 0.058 | -0.012
5 | COPZ1 isoform 4 (UniProt P61923) | -0.054 | -0.004 | 0.111 | 0.022 | 0.019 | 0.004 | -0.015 | -0.187 | 0.018 | 0.01
6 | DHRS3 (UniProt O75911) | 0.082 | 0.012 | -0.01 | -0.03 | 0.033 | -0.041 | -0.061 | 0.034 | 0.029 | 0.013
7 | CHEK2 (UniProt O96017) | -0.059 | 0.042 | 0.087 | -0.06 | -0.044 | 0.051 | 0.08 | -0.057 | -0.036 | 0
8 | CMIP (UniProt Q8IY22) | 0.009 | 0.023 | 0.04 | -0.055 | -0.057 | 0.043 | -0.043 | -0.054 | 0.014 | 0.017
9 | CXXC1 isoform 2 (UniProt Q9P0U4) | -0.029 | -0.117 | -0.02 | -0.256 | -0.027 | 0.031 | -0.072 | 0.041 | -0.066 | -0.04
10 | CSNK1A1 (UniProt P48729) | -0.044 | 0.017 | -0.003 | 0.078 | -0.066 | 0.097 | 0.065 | 0.171 | 0.02 | 0.048
11 | COG6 (UniProt Q9Y2V7) | 0.062 | 0.013 | 0.072 | -0.004 | -0.046 | 0.015 | -0.116 | 0.017 | 0.073 | -0.017
12 | CXorf38 (UniProt Q8TB03) | 0.017 | -0.015 | -0.024 | 0.038 | 0.013 | -0.027 | -0.059 | 0.04 | 0.105 | 0.018
13 | DPM1 (UniProt O60762) | 0.055 | 0.004 | -0.021 | 0.039 | 0.001 | -0.012 | -0.013 | -0.058 | 0.036 | 0.028
14 | DIAPH1 (UniProt H9KV28) | 0.098 | -0.01 | 0.091 | -0.049 | -0.046 | -0.046 | -0.07 | 0.153 |  | -0.001
15 | DARS (UniProt P14868) | 0.02 | 0.021 | 0.021 | -0.099 | -0.043 | 0.062 | 0.026 | -0.012 | 0.018 | 0.011
16 | CHML (UniProt P26374) | 0.01 | 0.008 | 0.004 | 0.011 | 0.022 | -0.007 | -0.012 | 0.026 | -0.002 | 0.005
17 | DAZAP1 (UniProt Q96EP5) | 0.036 | 0.043 | -0.017 | 0.016 | 0.011 | 0.065 | 0.129 | 0.032 | 0.003 | -0.109
18 | CTPS2 (UniProt Q9NRF8) | 0.002 | 0.01 | 0.015 | -0.028 | -0.009 | 0.011 | -0.041 | 0.058 | 0.012 | -0.044
19 | CNTN4 (UniProt Q8IWV2) | 0.237 | 0.12 | 0.03 | 0.295 | 0.024 | -0.326 | -0.474 | 0.128 |  | -0.076
20 | CSPP1 (UniProt Q1MSJ5) | 0.03 | -0.505 (active) | 0.026 | 0.057 | 0.125 | 0.05 | 0.029 | -0.006 | -0.049 | -0.046
21 | CLPTM1L (UniProt Q96KA5) | -0.006 | 0.049 | 0.079 | 0.067 | -0.043 | 0.012 | -0.099 | 0.016 | 0.049 | -0.001
22 | CNST (UniProt Q6PJW8) | 0.002 | -0.026 | -0.07 | 0.079 | -0.008 | 0.02 | -0.066 | 0.019 | 0.033 | 0.039
23 | CLASP2 (UniProt O75122) | 0.241 | 0.072 | -0.015 | 0.021 | -0.052 | -0.098 | -0.077 | 0.073 |  | 0.18
24 | DNAJC24 (UniProt Q6P3W2) | 0.141 | -0.038 |  | 0.017 | 0.027 | 0.002 | 0.196 | -0.309 (active) | -0.013 | -0.032
25 | DENND1B (UniProt Q6P3S1) | 0.128 | -0.036 | 0.01 |  | -0.05 | -0.134 | 0.022 | -0.024 | -0.018 | 0.04
26 | CSNK1E (UniProt P49674) | -0.013 | -0.038 | 0.029 | 0.135 | -0.01 | 0.11 | -0.013 | 0.237 | 0.069 | 0.061
27 | CNNM2 (UniProt Q9H8M5) | 0.025 | 0.024 |  | 0 | -0.043 | -0.091 | -0.059 | 0.036 | -0.039 | 0.091
28 | CORO7 isoform 3 (UniProt P57737) | 0.031 | 0.013 | 0.008 | -0.042 | -0.01 | 0.016 | 0.044 | -0.175 | 0.004 | 0.008
29 | DNAH10 (UniProt Q8IVF4) | 0.067 | 0 | 0.069 | 0.064 | 0.044 | -0.05 | -0.582 (active) | 0.139 | 0.022 | -0.029
30 | CUX1 isoform 2 (UniProt Q13948) | 0.013 | 0.084 |  | -0.087 | -0.001 | 0.019 | 0.06 | -0.34 | -0.054 | 0.081

Source: the supplement of paper PMC10849652
